Assay outcomes (PubChem)
Compounds with a hit are over-represented: about 3.1% of the library has one in this group of screens.
uPA surface inh = inhibitors of cell surface uPA generation; cell surface uPA generation assay, qHTS; Potency, µM (top dose mostly 38.3 µM), most hits filed as inhibitors; actives 0.31% (n = 330,000); AID 540303; active means well fitted inhibition curve with a large enough effect; inconclusive means small, poorly fitted or top-dose-only effect; inactive means no such curve, though single readings can be large or run the other way; tested in mouse RAW 264.7 cells; further: nearly all actives have a fitted effect of over 55% in size
VDR inhibitor = blocks the human vitamin D receptor. actives 0.93% (n = 400,000). VDR-SRC2-3 peptide fluorescence polarization, 2 h. Potency, µM, most hits filed as inhibitors
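FP read-out; VDR + SRC2-3 coactivator peptide; 23 nl compound by pintool; 2 h RT incubation; reagents held at 4 deg C, protected from light.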
TSHR antag = blocks TSH signaling through the human TSH receptor | P16473 | TSHR-expressing cells, TSH-stimulated cAMP HTRF, 2 h; hits give low values | activity change, negative = inhibition, % at 11.5 µM | actives 0.2% (n = 330,000) | AID 504810;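 active means activity change below a set negative limit, meaning inhibition stronger than a set level, cut at about -70% in these data; inconclusive means activity change between two set negative limits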
Target sequence (P16473 whole entry, looked up): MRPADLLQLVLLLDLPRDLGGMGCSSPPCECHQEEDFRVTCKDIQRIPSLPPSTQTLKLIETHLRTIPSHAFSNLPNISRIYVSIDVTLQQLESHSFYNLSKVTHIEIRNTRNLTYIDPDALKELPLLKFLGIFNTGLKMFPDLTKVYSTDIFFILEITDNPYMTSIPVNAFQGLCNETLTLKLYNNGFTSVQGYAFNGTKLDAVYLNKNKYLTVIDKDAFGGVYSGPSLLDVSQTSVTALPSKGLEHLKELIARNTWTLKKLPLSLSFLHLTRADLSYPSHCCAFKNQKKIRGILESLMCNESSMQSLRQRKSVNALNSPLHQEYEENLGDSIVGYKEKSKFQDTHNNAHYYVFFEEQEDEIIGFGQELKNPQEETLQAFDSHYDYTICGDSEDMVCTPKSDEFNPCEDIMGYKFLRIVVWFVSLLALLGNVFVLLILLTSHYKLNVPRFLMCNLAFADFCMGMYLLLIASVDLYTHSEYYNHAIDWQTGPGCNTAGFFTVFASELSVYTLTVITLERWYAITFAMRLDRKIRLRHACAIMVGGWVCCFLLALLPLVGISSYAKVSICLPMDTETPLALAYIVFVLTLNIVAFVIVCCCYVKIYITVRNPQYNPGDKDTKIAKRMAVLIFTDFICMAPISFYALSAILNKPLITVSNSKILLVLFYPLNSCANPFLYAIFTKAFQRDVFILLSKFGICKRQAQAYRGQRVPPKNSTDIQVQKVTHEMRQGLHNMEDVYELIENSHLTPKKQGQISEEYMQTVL
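Freshly harvested TSHR cells receive pin-tooled compound, then EC80 TSH at 4nM final. After 2 hours at 37 deg C, antibody in lysis buffer and cAMP-d2 are added; 30 minutes at ambient temperature precede the HTRF read.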
TSG101-PTAP inh = blocks PTAP/TSG101 interaction to inhibit HIV-1 budding. Potency, µM (top dose mostly 115 µM), actives largely listed as inhibitors. Fluorescence polarization, FITC-PTAP peptide / Tsg101 binding. Q99816. 340,000 tested, under 10 active. AID 493005; active means well fitted inhibition curve with a large enough effect in the main read-out, with a control signal flat, not every such curve was filed as active; inconclusive means small, poorly fitted or top-dose-only effect, or effect the other way, or a change in a side signal; inactive means no such curve, though single readings can be large or run the other way
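FP read-out: FITC-PTAP peptide, 50 nM final, binding Tsg101 binding domain, 10 uM final; 20 min, r.t.; 10 mM HEPES pH 7.5, 0.15 M NaCl, 0.01% Tween 20, 3 mM EDTA, 0.1 mM TCEP.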
PLK1 PBD inh = inhibitors of human PLK1 polo-box domain binding; actives 2.8% (n = 360,000); Potency, µM, actives largely listed as inhibitors; Plk1 PBD binding of FITC phosphopeptide, fluorescence polarization; further: series mostly up to about 57 µM; nearly all actives have a fitted effect of over 65% in size
Each line names hits and unclear results; the compound was inactive in the other large screens. Unless noted, the call rests on the fitted dose curve; in most records, active means well fitted curve in the direction sought with a large enough effect; inconclusive means small, poorly fitted or top-dose-only effect, or another doubt; inactive means no such curve, though single readings can be large; an effect the other way counts as inactive or inconclusive.

CCc1ccc(NC2CC(=O)N(CCc3ccc(OC)c(OC)c3)C2=O)cc1 (centres undefined)	VDR inhibitor inconclusive, PLK1 PBD inh 26.7µM
CC(C)(C)Cc1nnc(NC(=O)Cc2ccc([N+](=O)[O-])cc2)s1	VDR inhibitor inconclusive, PLK1 PBD inh 5.32µM
O=C(Nc1cnc(N2CCC(N3CCCCC3)CC2)c(C(=O)O)c1)c1ccc(Br)cc1	none (no result: uPA surface inh, TSHR antag, TSG101-PTAP inh, PLK1 PBD inh)
CCC(=O)Nc1sc2c(c1C(=O)Nc1ccc(Br)cc1)CCCCC2	VDR inhibitor 14µM (no result: uPA surface inh, TSHR antag, TSG101-PTAP inh, PLK1 PBD inh)
C[C@@H]1CN([C@H](C)CO)C(=O)CCCn2nncc2CO[C@H]1CN(C)C(=O)OCc1ccccc1	none (no result: uPA surface inh, VDR inhibitor, TSHR antag, TSG101-PTAP inh)
CCOc1cc(/C=C(\C#N)C(=O)Nc2ccccc2C(=O)O)ccc1OC(=O)c1ccc(C)cc1	VDR inhibitor inconclusive, PLK1 PBD inh 19µM
Cc1c(C(=O)N/N=C/c2ccc(Cl)cc2)[nH]c2ccc(Cl)cc12	uPA surface inh 0.355µM
COC(=O)CN1C(=O)COc2ccc(S(=O)(=O)N3CCCC3)cc21	TSHR antag -135
O=C(c1ccc(-n2c(SCc3cccc(F)c3)nc3ccccc3c2=O)cc1)N1CCOCC1	VDR inhibitor inconclusive, PLK1 PBD inh 27µM
O=C(Nc1ccc(Br)cc1)N1CCc2ccccc2C1	none
Cc1ccc(C(=O)NNC(=O)c2ccccc2)cc1S(=O)(=O)N1CCCCC1	none
CCOC(=O)C1CCN(C(=O)c2nn(-c3ccc(OC)cc3)c(=O)c3c2c2ccccc2n3C)CC1	none (no result: uPA surface inh, TSHR antag, TSG101-PTAP inh, PLK1 PBD inh)
CCOC(=O)C1(C)CCN1C(=O)c1ccccc1 (centres undefined)	none (no result: uPA surface inh, VDR inhibitor, TSHR antag, TSG101-PTAP inh)
Nc1cc(N)nc(SCC(=O)c2ccccc2)n1	PLK1 PBD inh 23.8µM
NS(=O)(=O)c1ccc(CCNC(=O)c2cc3ccccc3s2)cc1	TSHR antag -102.5
CC(=O)N1C(=O)C2(C(C#N)=C(N)Oc3n[nH]c(-c4ccccn4)c32)c2ccccc21 (centres undefined)	PLK1 PBD inh 24µM
CC(C)CNC(=O)C(=O)NCCCN1CCOCC1	PLK1 PBD inh 21.2µM
Cc1cc(OCc2nc3ccccc3s2)ccc1N	VDR inhibitor inconclusive, PLK1 PBD inh 11µM
O=C(O)c1ccc2c(c1)C(=O)N([C@]1(C(=O)O)CC1c1ccccc1)C2=O (some centres undefined)	none (no result: uPA surface inh, VDR inhibitor, TSG101-PTAP inh, PLK1 PBD inh)
CC12CCC(C(=O)N(CSC(=S)N/N=C\c3ccccc3)C1=O)C2(C)C (centres undefined)	PLK1 PBD inh 3.4µM
C=CCOn1c(=O)c(-c2ccccc2)[n+]([O-])c2ccccc21	none
CN(CC1CCCO1)S(=O)(=O)c1ccc(C(=O)Nc2nc(-c3ccccn3)cs2)cc1 (centres undefined)	uPA surface inh 3.98µM
Cc1cc(C)c(NC(=S)NCC2CCN(C(C)c3ccccc3)C2)c(C)c1 (centres undefined)	VDR inhibitor 44.7µM, PLK1 PBD inh 2.67µM
CC(=O)OCC(=O)[C@@]1(O)CC[C@@H]2[C@H]3CCC4=CC(=O)CC[C@]4(C)[C@]3(F)[C@@H](O)C[C@@]21C	none (no result: uPA surface inh, TSHR antag, TSG101-PTAP inh, PLK1 PBD inh)
N=c1oc2c3c4c(cc2cc1C(=O)Nc1ccccc1)CCCN4CCC3	TSG101-PTAP inh inconclusive, PLK1 PBD inh 3.4µM
Cc1nnc(SCC(=O)NC(=O)NC(C)(C)C)n1N	PLK1 PBD inh 27µM
Cc1ccc(NC(=O)CN2CCN(C3CCCCC3)C(=O)C2=O)cc1	none (no result: uPA surface inh, TSHR antag, TSG101-PTAP inh, PLK1 PBD inh)
COc1cc(CC(=O)O)ccc1OCc1ccccc1	none
CCOC(=O)c1c(-n2cnnn2)sc2c1CCCC2	none
CNC(=O)Cn1nc(-c2ccc(C)cc2)c2ccccc2c1=O	VDR inhibitor inconclusive, PLK1 PBD inh 11.9µM
Cc1occc1C(=O)Nc1ccc(S(N)(=O)=O)cc1	VDR inhibitor inconclusive, PLK1 PBD inh 21µM
O=C(O)c1ccc(-c2ncc[nH]2)cc1	VDR inhibitor 44.7µM, PLK1 PBD inh inconclusive
COc1ccc(-n2nc3c(N4CCC(C(=O)NCc5cccc(C)c5)CC4)nnc(C)c3c2C)cc1	uPA surface inh inconclusive
COC(=O)C(C)Sc1ncnc2c1nnn2-c1ccc(F)cc1 (centres undefined)	none
CC(C)=CCC1=C(OCC(=O)O)C(=O)c2ccccc2C1=O	VDR inhibitor inconclusive, PLK1 PBD inh 29.9µM
COc1cc(C(C2C(=O)CC(C)(C)CC2=O)C2C(=O)CC(C)(C)CC2=O)cc(OC)c1OC	VDR inhibitor inconclusive, PLK1 PBD inh inconclusive
COC(=O)c1cc(NC(=O)[C@H](CCS(C)(=O)=O)N2Cc3ccccc3C2=O)cc(C(=O)OC)c1	none (no result: uPA surface inh, TSHR antag, TSG101-PTAP inh, PLK1 PBD inh)
COc1ccc(S(=O)(=O)N(CC(=O)NC2CC3CCC2C3)c2ccccc2OC)cc1 (centres undefined)	VDR inhibitor inconclusive, PLK1 PBD inh 27µM (no result: uPA surface inh)
O=C(Nc1ccccc1OC(=O)c1ccccc1)c1ccccc1	uPA surface inh 11.2µM (no result: TSHR antag)
CCOc1ccc(C2C(=O)N(C3CCCCCC3)CC(=O)N2Cc2ccc(C)cc2)cc1OC (centres undefined)	none (no result: uPA surface inh, TSHR antag, TSG101-PTAP inh, PLK1 PBD inh)
COC(=O)c1ccc(NC(=O)CSc2ccccn2)cc1	none
CC(=O)c1cccc(OCc2cc(C(=O)N(C)CCc3ccccn3)no2)c1	none
COc1ccccc1OCC(=O)NCC1CCCN(C(=O)c2ccccc2C(C)=O)C1 (centres undefined)	none (no result: TSG101-PTAP inh)
C=Cc1ccc(Cn2c(=O)cc(C)c3c(C)nn(C)c32)cc1	none (no result: uPA surface inh, TSHR antag, TSG101-PTAP inh, PLK1 PBD inh)
O=c1c2ccccc2n2c(=S)[nH]nc2n1-c1ccccc1	PLK1 PBD inh 21.2µM
COc1ccc(C2C(C(=O)Nc3ccc(C)cc3C)=C(C)Nc3nc(SCc4cccc(C)c4)nn32)c(OC)c1 (centres undefined)	none (no result: uPA surface inh, TSHR antag, TSG101-PTAP inh, PLK1 PBD inh)
Cc1[nH]c2ccccc2c1CC#N	none
O=c1c(-c2cc(O)c(O)c(O)c2)coc2cc(O)c(O)c(O)c12	VDR inhibitor 14.1µM (no result: uPA surface inh, TSHR antag, TSG101-PTAP inh, PLK1 PBD inh)
COc1ccccc1NC(=O)CCn1nc(-c2ccccc2)c2ccccc2c1=O	VDR inhibitor 56.2µM (no result: uPA surface inh, TSHR antag, TSG101-PTAP inh, PLK1 PBD inh)
CC1CCc2c(ccc3ccccc23)C1=O (centres undefined)	none (no result: TSHR antag)
NNC(=O)C(=O)NCCCN1CCOCC1	none
COc1ccc(NC(=O)CSc2cn(CC(=O)N3CCOCC3)c3ccccc23)cc1OC	none (no result: uPA surface inh, TSHR antag, TSG101-PTAP inh, PLK1 PBD inh)
O=C(Nc1cccc2ccccc12)c1ccc(F)cc1	none
O=[N+]([O-])c1cccc(-c2nc(-c3ccccc3)no2)c1	PLK1 PBD inh 19µM
COc1cc(CNc2cccc3[nH]c(C(F)(F)F)nc23)cc(OC)c1	VDR inhibitor inconclusive, PLK1 PBD inh 26.7µM
O=C(CCc1nc2ccccc2s1)NC1CCOC1=O (centres undefined)	PLK1 PBD inh 23.8µM
O=C(Cn1cc2c(n1)CCCC2)Nc1ccccc1Cl	PLK1 PBD inh 23.8µM
Cc1ccccc1NC(=O)c1cc(S(=O)(=O)N2CCOCC2)ccc1F	none (no result: uPA surface inh)
